Test results as given in PubChem BioAssay (Tox21).
Results filed as inconclusive are left out. Calls of active or inactive are those of the source. Calls come from the whole dose curve; as a rule, active = well fitted curve in the direction sought with a large enough effect in the repeat runs; inconclusive = weak or mixed curves; inactive = no such curve, though single readings can be large; an effect the other way counts as inactive or inconclusive.

Tests used:
[1] = Human pregnane X receptor (PXR) small molecule agonists, qHTS cell viability counter screen (AID 1346977); note: nearly all actives have a fitted effect of over 50% in size; note: potency is the fitted concentration of half-maximal effect
Method in brief: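 Cytotoxicity counter screen run in the same wells as the PXR luciferase assay, using PXR-Luc HepG2 cells in charcoal-stripped serum medium. Viability: CellTiter-Fluor fluorescence after 24hr compound treatment.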

[2] = Caspase-3/7 induction in HepG2 cells by small molecules, qHTS assay (AID 1346978); note: nearly all actives have a fitted effect of over 15% in size
Method in brief: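 Caspase-3/7 induction was measured by Caspase-Glo 3/7 luminescence (30 min, room temperature) after a 17 hr compound exposure of wild-type HepG2 cells seeded at 2,000 per well and pre-incubated 5 hr.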

[3] = Caspase-3/7 induction in CHO-K1 cells by small molecules, qHTS cell viability counter screen (AID 1346979); note: nearly all actives have a fitted effect of over 35% in size; note: potency is the fitted concentration of half-maximal effect
Method in brief: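 Cytotoxicity counter screen run in parallel with the caspase-3/7 assay: CHO-K1 cells, 16hr compound treatment at 37C, then CellTiter-Fluor for 1hr before fluorescence reading.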

[4] = Caspase-3/7 induction in CHO-K1 cells by small molecules, qHTS assay (AID 1346980); note: nearly all actives have a fitted effect of over 15% in size
Method in brief: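 Luminescent Caspase-Glo 3/7 read (30min, room temperature) quantified apoptosis induction. Cells were wild-type CHO-K1, treated with compound for 17hr at 37 C and 5% CO2.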

[5] = Caspase-3/7 induction in HepG2 cells by small molecules, qHTS cell viability counter screen (AID 1346981); note: nearly all actives have a fitted effect of over 30% in size; note: potency is the fitted concentration of half-maximal effect
Method in brief: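 After a 5-hr attachment period at 37 C and 5% CO2, wild-type HepG2 cells received compounds in DMSO. Sixteen hours later CellTiter-Fluor was dispensed and the fluorescent signal quantified after a further hour.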

[6] = biological target: Nuclear receptor subfamily 1 group I member 2 (Homo sapiens) (UniProt O75469); test: Human pregnane X receptor (PXR) small molecule agonists, qHTS assay (AID 1346982); note: nearly all actives have a fitted effect of over 35% in size; note: potency is the fitted concentration of half-maximal effect
Method in brief: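 Tox21 qHTS; PXR-Luc HepG2; compounds pinned from DMSO; 24 hr, 37 C; ONE-Glo luciferase detection, 30 min room temperature.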

[7] = biological target: Cytochrome P450 2D6 (Homo sapiens) (UniProt P10635); test: Cytochrome P450 Family 2 Subfamily D Member 6 (CYP2D6) small molecule antagonists: luciferase reporter qHTS assay (AID 1671196); note: nearly all actives have a fitted effect of over 50% in size; note: potency is the fitted concentration of half-maximal effect
Method in brief: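 Room-temperature luminescent CYP2D6 activity assay: compound preincubated 10 min with enzyme–substrate mix, NADPH-initiated reaction 1 h, detection reagent 20 min before reading.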

[8] = biological target: Cytochrome P450 2C19 (Homo sapiens) (UniProt P33261); test: Cytochrome P450 Family 2 Subfamily C Member 19 (CYP2C19) small molecule antagonists: luciferase reporter qHTS assay (AID 1671197); note: nearly all actives have a fitted effect of over 65% in size; note: potency is the fitted concentration of half-maximal effect
Method in brief: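 P450-Glo CYP2C19 system: enzyme-substrate mix with compound 10 min at room temperature, then NADPH regeneration solution, 1 h at 37C. Proluciferin-to-luciferin conversion detected by luminescence after 20 min with detection reagent; ketoconazole as positive control.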

[9] = biological target: Cytochrome P450 2C9 (Homo sapiens) (UniProt P11712); test: Cytochrome P450 Family 2 Subfamily C Member 9 (CYP2C9) small molecule antagonists: luciferase reporter qHTS assay (AID 1671198); note: nearly all actives have a fitted effect of over 50% in size; note: potency is the fitted concentration of half-maximal effect
Method in brief: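 Enzyme-substrate mix preincubated with compound 10 min at room temperature; reaction started with NADPH regeneration solution, 1 h 37C. Luminescent luciferin product read after 20 min detection reagent.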

[10] = biological target: Cytochrome P450 1A2 (Homo sapiens) (UniProt P05177); test: Cytochrome P450 Family 1 Subfamily A Member 2 (CYP1A2) small molecule antagonists: luciferase reporter qHTS assay (AID 1671199); note: nearly all actives have a fitted effect of over 50% in size; note: potency is the fitted concentration of half-maximal effect
Method in brief: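 Room-temperature CYP1A2 reaction with proluciferin substrate: compounds added from DMSO, 10 min preincubation, NADPH regeneration for 1 h. Luciferin detection reagent then added; luminescence recorded as RLU.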

[11] = biological target: Voltage-gated inwardly rectifying potassium channel KCNH2 (Homo sapiens) (UniProt Q12809); test: Human Ether-a-go-go-Related Gene (hERG) channel small molecule antagonists: fluorescence cell-based qHTS assay (AID 1671200)
Method in brief: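 Fluorescence at 540 nm emission (480 nm excitation) was recorded kinetically for 2 min at 1-second intervals once the thallium-containing stimulus reached cells previously loaded with FluxOR II dye.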

[12] = biological target: Cytochrome P450 3A4 (Homo sapiens) (UniProt P08684); test: Cytochrome P450 Family 3 Subfamily A Member 4 (CYP3A4) small molecule antagonists: luciferase reporter qHTS assay (AID 1671201); note: nearly all actives have a fitted effect of over 50% in size; note: potency is the fitted concentration of half-maximal effect
Method in brief: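 qHTS, 1536-well. CYP3A4 + proluciferin substrate, cpd 10 min RT → NADPH regen 1 h RT → detection reagent 20 min → luminescence (RLU). Ketoconazole positive control.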

Measured: Potency

Chain of Cytochrome P450 3A4 (Homo sapiens) (P08684 whole entry, looked up): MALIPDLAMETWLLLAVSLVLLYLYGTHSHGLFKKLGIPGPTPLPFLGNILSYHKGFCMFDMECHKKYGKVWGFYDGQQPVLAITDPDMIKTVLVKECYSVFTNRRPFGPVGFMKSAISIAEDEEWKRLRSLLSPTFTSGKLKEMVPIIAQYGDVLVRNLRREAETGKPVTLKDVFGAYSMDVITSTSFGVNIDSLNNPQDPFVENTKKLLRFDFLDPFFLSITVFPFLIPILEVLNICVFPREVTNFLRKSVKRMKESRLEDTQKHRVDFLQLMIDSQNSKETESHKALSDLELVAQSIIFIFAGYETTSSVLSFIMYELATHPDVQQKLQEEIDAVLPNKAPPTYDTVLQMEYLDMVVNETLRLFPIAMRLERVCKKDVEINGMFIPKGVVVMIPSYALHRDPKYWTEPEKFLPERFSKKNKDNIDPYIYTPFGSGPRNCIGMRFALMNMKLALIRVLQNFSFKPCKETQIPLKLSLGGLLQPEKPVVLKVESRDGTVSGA
Chain of Cytochrome P450 2D6 (Homo sapiens) (P10635 whole entry, looked up): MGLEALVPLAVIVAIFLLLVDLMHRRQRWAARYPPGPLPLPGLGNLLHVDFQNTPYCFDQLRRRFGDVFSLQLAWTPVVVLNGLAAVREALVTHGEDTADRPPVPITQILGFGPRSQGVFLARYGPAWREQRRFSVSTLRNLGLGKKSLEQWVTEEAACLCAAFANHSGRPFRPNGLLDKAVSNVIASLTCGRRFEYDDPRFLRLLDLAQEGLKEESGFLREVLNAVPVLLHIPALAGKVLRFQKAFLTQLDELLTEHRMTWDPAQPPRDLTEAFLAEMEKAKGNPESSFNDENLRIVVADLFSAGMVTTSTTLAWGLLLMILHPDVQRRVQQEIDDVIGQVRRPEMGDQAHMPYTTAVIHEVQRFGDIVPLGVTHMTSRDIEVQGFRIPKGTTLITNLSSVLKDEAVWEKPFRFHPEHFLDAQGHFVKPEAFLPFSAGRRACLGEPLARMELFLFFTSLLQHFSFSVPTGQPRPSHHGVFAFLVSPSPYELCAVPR
Chain of Cytochrome P450 2C9 (Homo sapiens) (P11712 whole entry, looked up): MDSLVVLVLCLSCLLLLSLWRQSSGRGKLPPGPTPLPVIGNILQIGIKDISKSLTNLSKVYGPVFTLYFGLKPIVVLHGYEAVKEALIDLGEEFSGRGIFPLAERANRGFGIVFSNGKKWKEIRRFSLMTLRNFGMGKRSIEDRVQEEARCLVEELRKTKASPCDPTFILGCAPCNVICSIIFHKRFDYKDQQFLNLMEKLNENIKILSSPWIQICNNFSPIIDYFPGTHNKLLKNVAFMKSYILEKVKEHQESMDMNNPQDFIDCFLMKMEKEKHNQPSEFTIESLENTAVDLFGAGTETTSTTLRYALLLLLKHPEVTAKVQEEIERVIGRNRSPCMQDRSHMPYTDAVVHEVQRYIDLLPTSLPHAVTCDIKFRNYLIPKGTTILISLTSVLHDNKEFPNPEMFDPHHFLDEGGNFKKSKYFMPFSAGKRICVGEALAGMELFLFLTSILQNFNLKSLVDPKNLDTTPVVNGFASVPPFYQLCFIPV
Chain of Cytochrome P450 2C19 (Homo sapiens) (P33261 whole entry, looked up): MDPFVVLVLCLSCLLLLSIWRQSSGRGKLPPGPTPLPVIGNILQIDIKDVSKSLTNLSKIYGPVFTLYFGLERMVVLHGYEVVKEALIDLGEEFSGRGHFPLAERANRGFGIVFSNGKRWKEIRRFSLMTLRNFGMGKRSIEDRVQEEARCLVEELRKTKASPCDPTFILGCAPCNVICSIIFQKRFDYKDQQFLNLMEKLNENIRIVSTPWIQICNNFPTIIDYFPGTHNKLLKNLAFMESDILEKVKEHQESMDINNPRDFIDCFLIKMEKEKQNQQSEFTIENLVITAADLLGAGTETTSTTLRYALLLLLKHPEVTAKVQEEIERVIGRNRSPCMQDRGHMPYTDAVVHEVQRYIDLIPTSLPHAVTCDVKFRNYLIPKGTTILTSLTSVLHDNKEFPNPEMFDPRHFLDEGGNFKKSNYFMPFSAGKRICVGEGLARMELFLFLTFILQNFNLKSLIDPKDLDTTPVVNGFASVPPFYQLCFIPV
Chain of Voltage-gated inwardly rectifying potassium channel KCNH2 (Homo sapiens) (Q12809 whole entry, looked up): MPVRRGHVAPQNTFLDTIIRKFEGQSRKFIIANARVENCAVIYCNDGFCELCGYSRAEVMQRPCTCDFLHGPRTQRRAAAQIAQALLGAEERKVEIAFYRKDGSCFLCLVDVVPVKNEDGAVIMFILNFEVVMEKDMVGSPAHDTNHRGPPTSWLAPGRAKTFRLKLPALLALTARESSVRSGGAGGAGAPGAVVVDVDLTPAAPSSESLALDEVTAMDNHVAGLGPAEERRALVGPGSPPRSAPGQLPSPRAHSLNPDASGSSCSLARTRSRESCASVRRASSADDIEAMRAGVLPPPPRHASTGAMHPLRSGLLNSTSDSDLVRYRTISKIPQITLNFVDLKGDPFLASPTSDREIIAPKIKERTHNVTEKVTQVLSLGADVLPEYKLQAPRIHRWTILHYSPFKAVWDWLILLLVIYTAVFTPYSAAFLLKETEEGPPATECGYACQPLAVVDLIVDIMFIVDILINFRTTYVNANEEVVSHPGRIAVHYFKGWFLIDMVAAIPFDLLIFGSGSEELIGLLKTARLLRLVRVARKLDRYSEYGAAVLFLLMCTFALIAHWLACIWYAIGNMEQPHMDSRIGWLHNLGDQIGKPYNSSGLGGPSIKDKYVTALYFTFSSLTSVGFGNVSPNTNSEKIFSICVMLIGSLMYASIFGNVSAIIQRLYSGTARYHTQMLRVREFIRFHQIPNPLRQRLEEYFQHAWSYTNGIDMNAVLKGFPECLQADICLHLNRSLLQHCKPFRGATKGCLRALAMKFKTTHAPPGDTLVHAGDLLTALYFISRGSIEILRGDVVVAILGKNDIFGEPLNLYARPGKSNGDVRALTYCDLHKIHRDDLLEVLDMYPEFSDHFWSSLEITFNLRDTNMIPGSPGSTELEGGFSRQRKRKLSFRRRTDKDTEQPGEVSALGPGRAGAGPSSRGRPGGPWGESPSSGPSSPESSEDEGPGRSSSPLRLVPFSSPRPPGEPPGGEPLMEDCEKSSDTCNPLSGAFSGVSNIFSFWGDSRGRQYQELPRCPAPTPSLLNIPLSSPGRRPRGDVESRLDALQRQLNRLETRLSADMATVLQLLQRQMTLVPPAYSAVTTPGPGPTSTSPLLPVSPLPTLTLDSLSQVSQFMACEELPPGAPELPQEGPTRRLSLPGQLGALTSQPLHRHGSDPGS
Chain of Nuclear receptor subfamily 1 group I member 2 (Homo sapiens) (O75469 whole entry, looked up): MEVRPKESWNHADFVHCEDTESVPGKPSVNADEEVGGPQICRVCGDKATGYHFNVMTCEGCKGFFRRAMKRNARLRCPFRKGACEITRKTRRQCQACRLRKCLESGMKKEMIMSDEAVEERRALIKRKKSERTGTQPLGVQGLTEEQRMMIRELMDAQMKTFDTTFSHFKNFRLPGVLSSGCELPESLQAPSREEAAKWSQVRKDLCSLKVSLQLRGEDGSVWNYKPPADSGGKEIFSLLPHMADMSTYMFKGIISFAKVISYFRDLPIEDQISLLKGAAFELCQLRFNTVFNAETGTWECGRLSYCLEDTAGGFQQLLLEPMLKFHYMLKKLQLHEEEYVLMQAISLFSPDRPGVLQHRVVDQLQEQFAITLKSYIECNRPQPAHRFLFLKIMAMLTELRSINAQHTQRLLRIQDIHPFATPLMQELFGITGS
Chain of Cytochrome P450 1A2 (Homo sapiens) (P05177 whole entry, looked up): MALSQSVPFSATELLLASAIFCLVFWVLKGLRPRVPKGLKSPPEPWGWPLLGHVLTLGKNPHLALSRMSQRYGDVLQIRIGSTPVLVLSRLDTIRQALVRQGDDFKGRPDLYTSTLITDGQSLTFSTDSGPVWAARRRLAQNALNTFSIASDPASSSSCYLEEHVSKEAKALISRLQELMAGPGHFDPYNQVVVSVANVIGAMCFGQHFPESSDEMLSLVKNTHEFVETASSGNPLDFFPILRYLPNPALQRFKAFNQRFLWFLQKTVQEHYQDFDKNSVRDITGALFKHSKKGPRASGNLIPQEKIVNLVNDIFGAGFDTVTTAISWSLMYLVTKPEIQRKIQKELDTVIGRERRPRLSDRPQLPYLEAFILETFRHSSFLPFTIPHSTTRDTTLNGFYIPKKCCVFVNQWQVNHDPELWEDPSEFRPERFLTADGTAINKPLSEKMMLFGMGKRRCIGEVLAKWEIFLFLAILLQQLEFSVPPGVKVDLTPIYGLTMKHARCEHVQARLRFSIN

O=C(c1ccccc1)C1CCC1
inactive: all assays above

CCOCCC(=O)OCC
not listed: [10]
inactive: all other assays above

SCCc1cnccn1
active: [8] 31.7 µM | [10] 35.6 µM
not listed: [9]
inactive: all other assays above

COc1cc(NS(=O)(=O)c2ccc(N)cc2)nc(C)n1
inactive: all assays above

CC(=O)C(=O)CC(C)C
active: [8] 35.4 µM
not listed: [9] | [10]
inactive: all other assays above

CC(=O)OCCC1CCCCC1
not listed: [10]
inactive: all other assays above

ClC1=C(Cl)C1(Cl)Cl
not listed: [10]
inactive: all other assays above

C=CC(=O)NC(C)C
not listed: [10]
inactive: all other assays above

CCCCCCC(CO)CCCC (stereo unspecified)
inactive: all assays above

CC(C)c1ccc(C#N)cc1
not listed: [10]
inactive: all other assays above

CCC(C)(C)C(=O)O
inactive: all assays above

CC(CO)(CO)C(=O)O
active: [8] 72.4 µM
not listed: [10]
inactive: all other assays above

CCCCCCOC(=O)CCCCC
not listed: [10]
inactive: all other assays above

Cc1ccccc1S(N)(=O)=O
not listed: [10]
inactive: all other assays above

COC(C)(C)OC
active: [8] 69 µM
not listed: [10]
inactive: all other assays above

O=C1NC(=O)c2cccc3cccc1c23
active: [6] 12.2 µM | [10] 3.17 µM
not listed: [8] | [12]
inactive: all other assays above

CCCCCCC(O)CCOC(C)=O (stereo unspecified)
active: [8] 167 µM
not listed: [9] | [10]
inactive: all other assays above

CCN(CC)CC(=O)Nc1c(C)cccc1C(=O)OC
active: [7] 38.9 µM
not listed: [8] | [10]
inactive: all other assays above

Cc1oc(=O)oc1COC(=O)[C@@H]1N2C(=O)[C@@H](NC(=O)[C@H](N)c3ccccc3)[C@H]2SC1(C)C
not listed: [9] | [12]
inactive: all other assays above

CCN(Cc1cccc(S(=O)(=O)O)c1)c1ccc(C(=C2C=CC(=[N+](CC)Cc3cccc(S(=O)(=O)O)c3)C=C2)c2ccc(O)cc2S(=O)(=O)[O-])cc1
inactive: [2] | [4] | [11]
active: [1] 18.6 µM | [3] 18.6 µM | [5] 16.6 µM | [7] 19.3 µM | [8] 13.6 µM | [9] 6.83 µM | [10] 17.2 µM | [12] 19.3 µM

CCCCOCCOC(=O)c1cccnc1
inactive: [1] | [2] | [3] | [4] | [5] | [6] | [11]
